# ± gives the standard deviation.
# Test system: EfPiwi piRISC loaded with L1MC piRNA (26 nt)
# Test: pre-steady-state target cleavage rate (min^-1); auxiliary factor: 500 nM Ephydatia muelleri Gtsf1; guide: L1MC piRNA 5'p-UAACUAAAUACUAUGCAAGCUGUAGG; MIWI and MILI are mouse PIWI proteins and EfPiwi is from a freshwater sponge; tags in brackets are library labels; higher = faster piRNA-guided slicing of the target
# How it was run: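 A burst-and-steady-state fit was used to obtain the pre-steady-state cleavage rate. The input data were sequencing reads of uncleaved targets, normalised to depth and to weakly complementary targets, from a […] transcribed, DNA-blocked target RNA library mixed with 1 nM active affinity-purified piRISC holding one synthetic guide, with or without 500 nM GTSF1 partner protein, in HEPES–potassium acetate buffer at 33 °C for 0–8 or 0–960 min. Three trials were pooled and k3 was capped at 0.0001 min^-1.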
row,Sequence,pre-steady-state target cleavage rate
1,UCCUGGUUCAGCAUGCAUAGUAUUUAGUUA,0.0347 ± 0.0092
2,UCCUGGAUGAGCUUGCAUAGUAUUUAGUUC [g2:g21:cont:t1C],0.039 ± 0.01
3,UCCUGGAUGUCGAACGUAUCUAUUAUAGUUA,< 0.0001
4,UCCUGGAUGUCGAACGUAUCAAUAUAGUUA,< 0.0001
5,UCCUGCUACAGCUUCCAUAGUAUUUAGAUA,0.00303 ± 0.00093
6,UCCUGGAUCAGCUUGCUUAGUAUUUACAAA,0.00612 ± 0.0047
7,UCCUGGAUGUCGAACGUUACAAUUUAGUUA,< 0.0001
8,UCCUGGAUGUCCUUGCCUAGUAUUUAGUUA,0.00345 ± 0.002
9,UCCUGGAUCAGCUUCCAUAGUAUUUAGAUA,0.00231 ± 0.0018
10,UCCUGGUACAGCUUGCAUAGUAUGUUAGUUA,0.00488 ± 0.0028
11,UCCUGGUACAGCUUCGAUAGUAUUUACAAA,0.00595 ± 0.0049
12,UCCUGGAUGUCGAACGUAAGUAUUUGGUUA,< 0.0001
13,UCCUGGAUGAGCUUCCAUAGUAUUUAGAAA,0.00248 ± 0.0019
14,UCCUCCUACAGCUUGCAUAGUUAAUAGAAA,0.00366 ± 0.0031
15,UCCUGGAACAGCUUCCAUAGUAUUUAGAUA,0.00228 ± 0.0017
16,UCCUGGAAGAGCUUGCAUAGUAUAUAGUUA,0.0114 ± 0.0044
17,UCCUGGAUCAGCUUCCAUAGUAUUUAGAAA,0.00474 ± 0.0027

# Reference: the supplement of paper PMC10338343
